# Reference: publication PMC7862700, “An all-to-all approach to the identification of sequence-specific readers for epigenetic DNA modifications on cytosine”
# Legend:
# Assay in all cases: DAPPL (digital affinity profiling via proximity ligation, sequencing); 10 mM Tris-HCl pH 7.5, 50 mM NaCl, 1 mM DTT, 4% glycerol, room temperature, 30 min; GST-TFs on glutathione beads, 16-mer random dsDNA library, 0.1% formaldehyde crosslink after washing; high values mean tight binding
# Conditions in all cases: protein: recombinant; tags: N-terminal GST; dsDNA, one strand shown
# [1] = target: T1, FLI1 (Homo sapiens, UniProt Q01543 1-452)
# T1 sequence: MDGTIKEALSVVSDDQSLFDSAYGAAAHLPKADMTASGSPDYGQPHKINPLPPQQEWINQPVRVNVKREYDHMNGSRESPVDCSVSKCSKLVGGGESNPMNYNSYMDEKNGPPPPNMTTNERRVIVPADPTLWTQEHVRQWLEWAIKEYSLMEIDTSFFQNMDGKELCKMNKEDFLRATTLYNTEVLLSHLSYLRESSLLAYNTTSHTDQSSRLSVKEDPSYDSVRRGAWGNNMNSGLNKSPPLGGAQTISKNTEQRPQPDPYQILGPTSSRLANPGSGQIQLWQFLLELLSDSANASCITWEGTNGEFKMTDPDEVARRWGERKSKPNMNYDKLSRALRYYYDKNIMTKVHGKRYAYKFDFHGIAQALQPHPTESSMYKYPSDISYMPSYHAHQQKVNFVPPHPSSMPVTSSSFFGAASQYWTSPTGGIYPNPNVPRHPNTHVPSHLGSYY
# Procedure, shortened: (§1)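 Binding signal is each hexamer's read frequency for a factor divided by its frequency in the tag-only sample. The factors were GST-fused human transcription factors from yeast, captured on glutathione beads, DNA-barcoded and pooled with that sample. Pools were incubated with 200 nmole of a random double-stranded 16-mer DNA library in Tris/NaCl/DTT/glycerol buffer at room temperature for 30 min, then washed, crosslinked with 0.1% formaldehyde, proximity-ligated with BsaI/T4 ligase (1 h, 37 °C), PCR-amplified and sequenced on an Illumina NextSeq500.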
# [2] = target: T2, ELK1 (Homo sapiens, UniProt P19419 1-428)
# T2 sequence: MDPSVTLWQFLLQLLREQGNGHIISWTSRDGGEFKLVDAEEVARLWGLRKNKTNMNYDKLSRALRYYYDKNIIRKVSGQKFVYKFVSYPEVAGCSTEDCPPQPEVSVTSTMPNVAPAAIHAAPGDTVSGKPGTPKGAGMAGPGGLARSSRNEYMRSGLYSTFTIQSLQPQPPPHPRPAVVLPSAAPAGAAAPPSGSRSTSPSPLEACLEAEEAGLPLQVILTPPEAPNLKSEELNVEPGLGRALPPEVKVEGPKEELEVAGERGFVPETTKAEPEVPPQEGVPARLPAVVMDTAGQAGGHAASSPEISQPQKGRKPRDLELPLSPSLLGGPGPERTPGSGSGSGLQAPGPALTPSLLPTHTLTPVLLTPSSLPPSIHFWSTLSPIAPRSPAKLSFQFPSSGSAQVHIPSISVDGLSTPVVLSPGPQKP
# Procedure, shortened: as §1
# [3] = target: T3, GABPA (Homo sapiens, UniProt Q06546 1-454)
# T3 sequence: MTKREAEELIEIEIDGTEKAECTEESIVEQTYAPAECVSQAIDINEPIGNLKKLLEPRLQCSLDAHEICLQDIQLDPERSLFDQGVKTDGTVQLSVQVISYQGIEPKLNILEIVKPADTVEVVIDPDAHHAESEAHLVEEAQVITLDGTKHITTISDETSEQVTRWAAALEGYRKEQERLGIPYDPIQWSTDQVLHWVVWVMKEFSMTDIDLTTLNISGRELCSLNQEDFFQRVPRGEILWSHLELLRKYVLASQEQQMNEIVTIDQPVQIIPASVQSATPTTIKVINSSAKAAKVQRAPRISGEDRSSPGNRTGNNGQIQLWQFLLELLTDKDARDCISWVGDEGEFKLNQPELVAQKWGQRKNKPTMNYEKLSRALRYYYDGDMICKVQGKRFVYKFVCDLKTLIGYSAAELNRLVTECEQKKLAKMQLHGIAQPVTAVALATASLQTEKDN
# Procedure, shortened: as §1
# [4] = target: T4, ERG (Homo sapiens, UniProt P11308 1-479)
# T4 sequence: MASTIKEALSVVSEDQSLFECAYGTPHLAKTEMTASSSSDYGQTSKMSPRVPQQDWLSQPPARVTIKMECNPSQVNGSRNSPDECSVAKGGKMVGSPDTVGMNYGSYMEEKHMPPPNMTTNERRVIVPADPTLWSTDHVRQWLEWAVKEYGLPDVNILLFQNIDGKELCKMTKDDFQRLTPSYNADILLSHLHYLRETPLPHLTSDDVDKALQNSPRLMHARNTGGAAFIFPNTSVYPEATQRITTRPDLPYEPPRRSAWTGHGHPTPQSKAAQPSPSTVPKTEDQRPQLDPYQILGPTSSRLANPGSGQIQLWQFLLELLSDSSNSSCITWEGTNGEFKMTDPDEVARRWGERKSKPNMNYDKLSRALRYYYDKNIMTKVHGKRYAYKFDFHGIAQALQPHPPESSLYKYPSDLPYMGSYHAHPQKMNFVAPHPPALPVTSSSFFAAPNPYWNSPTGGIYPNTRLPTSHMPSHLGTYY
# Procedure, shortened: as §1
# [5] = target: ELF1 (Homo sapiens, UniProt P32519 1-619)
# Procedure, shortened: as §1
# [6] = target: T5, EHF (Homo sapiens, UniProt Q9NZC4 1-300)
# T5 sequence: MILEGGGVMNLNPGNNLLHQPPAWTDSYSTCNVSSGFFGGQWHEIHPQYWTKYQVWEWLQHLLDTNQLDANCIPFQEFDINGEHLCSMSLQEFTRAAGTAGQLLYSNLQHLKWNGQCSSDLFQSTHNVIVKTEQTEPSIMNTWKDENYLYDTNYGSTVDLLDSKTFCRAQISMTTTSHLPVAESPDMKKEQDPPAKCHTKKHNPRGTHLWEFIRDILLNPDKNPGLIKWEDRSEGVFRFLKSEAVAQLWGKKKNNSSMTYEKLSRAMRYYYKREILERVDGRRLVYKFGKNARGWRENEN
# Procedure, shortened: as §1
# [7] = target: SPIB (Homo sapiens, UniProt Q01892 1-262)
# Procedure, shortened: as §1
# [8] = target: T6, FEV (Homo sapiens, UniProt Q99581 1-238)
# T6 sequence: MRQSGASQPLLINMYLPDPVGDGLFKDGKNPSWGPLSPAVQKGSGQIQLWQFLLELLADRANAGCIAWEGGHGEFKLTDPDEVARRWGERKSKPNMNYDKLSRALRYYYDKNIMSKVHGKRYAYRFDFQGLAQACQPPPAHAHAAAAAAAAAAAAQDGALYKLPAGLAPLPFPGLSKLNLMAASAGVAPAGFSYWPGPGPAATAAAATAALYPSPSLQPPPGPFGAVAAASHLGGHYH
# Procedure, shortened: as §1
# [9] = target: ETV5 (Homo sapiens, UniProt P41161 1-510)
# Procedure, shortened: as §1
# [10] = target: ELF4 (Homo sapiens, UniProt Q99607 1-663)
# Procedure, shortened: as §1
# [11] = target: T7, ETV2 (Homo sapiens, UniProt O00321 1-342)
# T7 sequence: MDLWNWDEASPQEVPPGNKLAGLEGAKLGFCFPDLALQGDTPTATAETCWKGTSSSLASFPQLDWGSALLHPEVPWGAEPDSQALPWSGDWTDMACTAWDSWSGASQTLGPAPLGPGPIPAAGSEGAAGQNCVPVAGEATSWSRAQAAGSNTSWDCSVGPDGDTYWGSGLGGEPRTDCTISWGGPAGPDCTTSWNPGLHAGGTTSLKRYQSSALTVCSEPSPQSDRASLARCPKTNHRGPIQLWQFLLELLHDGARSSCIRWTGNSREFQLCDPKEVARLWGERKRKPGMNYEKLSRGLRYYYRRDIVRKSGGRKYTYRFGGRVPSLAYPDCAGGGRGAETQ
# Procedure, shortened: as §1
# [12] = target: T8, ELF3 (Homo sapiens, UniProt P78545 1-371)
# T8 sequence: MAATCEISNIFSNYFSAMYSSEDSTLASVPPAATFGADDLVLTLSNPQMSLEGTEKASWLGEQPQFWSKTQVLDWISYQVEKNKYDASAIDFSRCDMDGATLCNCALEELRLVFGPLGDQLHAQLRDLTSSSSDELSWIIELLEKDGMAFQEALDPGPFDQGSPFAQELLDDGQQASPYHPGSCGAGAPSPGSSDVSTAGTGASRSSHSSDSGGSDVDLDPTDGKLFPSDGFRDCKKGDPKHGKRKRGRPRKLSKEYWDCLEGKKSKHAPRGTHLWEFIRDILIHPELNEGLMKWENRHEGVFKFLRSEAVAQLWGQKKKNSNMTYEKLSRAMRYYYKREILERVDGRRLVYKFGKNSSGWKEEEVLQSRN
# Procedure, shortened: as §1
# [13] = target: ETV1 (Homo sapiens, UniProt P50549 1-477)
# Procedure, shortened: as §1
# [14] = target: T9, ERF (Homo sapiens, UniProt P50548 1-548)
# T9 sequence: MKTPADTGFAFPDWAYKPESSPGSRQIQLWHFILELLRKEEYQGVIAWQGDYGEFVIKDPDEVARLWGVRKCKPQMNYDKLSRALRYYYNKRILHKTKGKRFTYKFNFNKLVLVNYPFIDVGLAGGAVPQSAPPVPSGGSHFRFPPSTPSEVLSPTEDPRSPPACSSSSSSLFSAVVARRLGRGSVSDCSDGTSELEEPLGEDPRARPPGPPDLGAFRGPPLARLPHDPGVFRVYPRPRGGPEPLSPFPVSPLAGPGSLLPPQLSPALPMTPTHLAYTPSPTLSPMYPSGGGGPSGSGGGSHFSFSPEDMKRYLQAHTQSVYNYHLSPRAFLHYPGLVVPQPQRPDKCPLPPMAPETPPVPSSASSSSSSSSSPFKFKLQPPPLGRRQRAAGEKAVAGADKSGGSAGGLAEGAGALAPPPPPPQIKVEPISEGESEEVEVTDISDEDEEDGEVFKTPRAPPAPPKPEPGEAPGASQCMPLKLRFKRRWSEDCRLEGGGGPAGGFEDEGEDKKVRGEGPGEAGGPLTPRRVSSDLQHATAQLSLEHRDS
# Procedure, shortened: as §1
# [15] = target: T10, ETV3L (Homo sapiens, UniProt Q6ZN32 1-361)
# T10 sequence: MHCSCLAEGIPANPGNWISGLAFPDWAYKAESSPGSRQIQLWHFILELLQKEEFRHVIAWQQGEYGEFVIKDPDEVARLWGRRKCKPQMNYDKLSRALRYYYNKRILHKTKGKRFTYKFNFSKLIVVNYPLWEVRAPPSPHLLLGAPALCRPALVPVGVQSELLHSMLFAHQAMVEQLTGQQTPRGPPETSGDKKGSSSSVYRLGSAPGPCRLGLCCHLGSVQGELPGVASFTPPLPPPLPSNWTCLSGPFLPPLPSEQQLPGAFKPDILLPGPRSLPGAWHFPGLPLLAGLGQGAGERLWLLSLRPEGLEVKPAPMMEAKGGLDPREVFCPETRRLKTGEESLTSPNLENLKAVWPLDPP
# Procedure, shortened: as §1
# [16] = target: T11, ETS2 (Homo sapiens, UniProt P15036 1-469)
# T11 sequence: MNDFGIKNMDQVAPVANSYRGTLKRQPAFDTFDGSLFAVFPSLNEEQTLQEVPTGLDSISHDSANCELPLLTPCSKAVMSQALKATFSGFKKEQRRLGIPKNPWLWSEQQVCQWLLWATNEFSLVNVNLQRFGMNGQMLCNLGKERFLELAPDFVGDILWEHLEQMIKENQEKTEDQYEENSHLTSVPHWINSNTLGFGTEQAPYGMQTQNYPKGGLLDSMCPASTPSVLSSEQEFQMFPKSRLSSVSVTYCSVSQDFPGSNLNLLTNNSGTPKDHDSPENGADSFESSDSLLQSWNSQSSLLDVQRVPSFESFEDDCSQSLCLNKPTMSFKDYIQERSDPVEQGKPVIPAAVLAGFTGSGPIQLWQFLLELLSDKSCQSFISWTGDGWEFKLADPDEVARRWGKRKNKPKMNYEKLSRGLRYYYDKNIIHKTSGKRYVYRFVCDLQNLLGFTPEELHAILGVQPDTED
# Procedure, shortened: as §1
# [17] = target: T12, ETV7 (Homo sapiens, UniProt Q9Y603 1-341)
# T12 sequence: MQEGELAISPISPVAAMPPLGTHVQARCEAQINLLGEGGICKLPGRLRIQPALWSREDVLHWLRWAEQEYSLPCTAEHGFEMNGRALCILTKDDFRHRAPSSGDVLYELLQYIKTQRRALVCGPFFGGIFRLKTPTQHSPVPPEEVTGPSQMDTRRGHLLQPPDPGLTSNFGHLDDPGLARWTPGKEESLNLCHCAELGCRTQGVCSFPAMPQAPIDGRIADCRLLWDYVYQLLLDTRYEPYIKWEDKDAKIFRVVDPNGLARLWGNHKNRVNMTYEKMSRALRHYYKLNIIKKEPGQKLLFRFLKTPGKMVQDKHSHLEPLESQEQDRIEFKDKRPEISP
# Procedure, shortened: as §1
# [18] = target: T13, ETV3 (Homo sapiens, UniProt P41162-2 1-143)
# T13 sequence: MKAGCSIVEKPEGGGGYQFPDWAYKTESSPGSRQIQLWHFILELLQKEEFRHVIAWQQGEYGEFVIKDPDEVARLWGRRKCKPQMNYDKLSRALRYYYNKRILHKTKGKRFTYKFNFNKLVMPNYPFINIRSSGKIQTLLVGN
# Procedure, shortened: as §1
# [19] = target: ETV6 (Homo sapiens, UniProt P41212 1-452)
# Procedure, shortened: as §1
# Chain of ETV1 (P50549 whole entry): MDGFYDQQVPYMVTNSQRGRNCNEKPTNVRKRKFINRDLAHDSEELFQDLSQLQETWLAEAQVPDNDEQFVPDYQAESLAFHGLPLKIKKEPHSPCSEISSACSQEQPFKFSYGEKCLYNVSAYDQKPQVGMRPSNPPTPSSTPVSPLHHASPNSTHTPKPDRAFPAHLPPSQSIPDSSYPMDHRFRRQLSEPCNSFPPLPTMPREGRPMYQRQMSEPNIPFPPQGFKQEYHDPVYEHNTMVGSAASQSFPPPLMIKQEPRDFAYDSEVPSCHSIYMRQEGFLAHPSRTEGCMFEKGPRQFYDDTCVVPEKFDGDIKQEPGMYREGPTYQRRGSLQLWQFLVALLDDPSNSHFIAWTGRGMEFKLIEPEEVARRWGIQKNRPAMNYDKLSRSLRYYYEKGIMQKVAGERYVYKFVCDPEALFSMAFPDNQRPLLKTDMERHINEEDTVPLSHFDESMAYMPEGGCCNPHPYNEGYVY
# Chain of ELF1 (P32519 whole entry): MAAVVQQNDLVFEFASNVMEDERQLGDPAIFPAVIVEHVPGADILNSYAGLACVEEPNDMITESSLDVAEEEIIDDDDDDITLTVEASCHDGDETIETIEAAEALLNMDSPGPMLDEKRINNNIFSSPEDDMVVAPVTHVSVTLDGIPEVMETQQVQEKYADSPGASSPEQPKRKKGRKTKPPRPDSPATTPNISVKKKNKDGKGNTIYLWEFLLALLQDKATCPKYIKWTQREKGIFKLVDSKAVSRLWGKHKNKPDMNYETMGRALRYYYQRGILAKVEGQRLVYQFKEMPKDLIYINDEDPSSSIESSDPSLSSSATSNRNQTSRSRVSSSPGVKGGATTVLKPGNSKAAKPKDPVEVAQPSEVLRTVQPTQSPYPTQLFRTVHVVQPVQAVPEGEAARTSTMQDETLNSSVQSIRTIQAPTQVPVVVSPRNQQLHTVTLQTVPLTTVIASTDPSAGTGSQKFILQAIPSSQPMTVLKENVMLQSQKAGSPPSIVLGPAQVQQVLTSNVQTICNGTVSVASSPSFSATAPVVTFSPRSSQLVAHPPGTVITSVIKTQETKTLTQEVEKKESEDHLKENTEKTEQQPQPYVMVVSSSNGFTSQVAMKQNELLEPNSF
# Chain of ELF4 (Q99607 whole entry): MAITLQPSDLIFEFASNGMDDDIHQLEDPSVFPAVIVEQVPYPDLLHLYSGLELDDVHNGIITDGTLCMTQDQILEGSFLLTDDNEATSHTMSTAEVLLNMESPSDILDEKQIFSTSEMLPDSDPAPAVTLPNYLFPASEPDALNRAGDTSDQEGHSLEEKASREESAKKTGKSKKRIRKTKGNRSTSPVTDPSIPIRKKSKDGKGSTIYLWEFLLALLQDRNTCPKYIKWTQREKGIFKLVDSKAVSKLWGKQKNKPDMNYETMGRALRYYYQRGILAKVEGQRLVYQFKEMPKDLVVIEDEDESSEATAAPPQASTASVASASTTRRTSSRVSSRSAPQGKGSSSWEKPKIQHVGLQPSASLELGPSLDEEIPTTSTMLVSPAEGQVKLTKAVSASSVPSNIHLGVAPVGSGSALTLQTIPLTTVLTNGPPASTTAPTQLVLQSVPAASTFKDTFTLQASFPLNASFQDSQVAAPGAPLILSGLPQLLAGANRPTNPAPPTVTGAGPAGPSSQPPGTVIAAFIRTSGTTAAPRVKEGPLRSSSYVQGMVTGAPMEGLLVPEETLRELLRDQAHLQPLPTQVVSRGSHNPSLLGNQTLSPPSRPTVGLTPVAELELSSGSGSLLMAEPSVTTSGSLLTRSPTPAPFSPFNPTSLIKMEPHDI
# Chain of ETV5 (P41161 whole entry): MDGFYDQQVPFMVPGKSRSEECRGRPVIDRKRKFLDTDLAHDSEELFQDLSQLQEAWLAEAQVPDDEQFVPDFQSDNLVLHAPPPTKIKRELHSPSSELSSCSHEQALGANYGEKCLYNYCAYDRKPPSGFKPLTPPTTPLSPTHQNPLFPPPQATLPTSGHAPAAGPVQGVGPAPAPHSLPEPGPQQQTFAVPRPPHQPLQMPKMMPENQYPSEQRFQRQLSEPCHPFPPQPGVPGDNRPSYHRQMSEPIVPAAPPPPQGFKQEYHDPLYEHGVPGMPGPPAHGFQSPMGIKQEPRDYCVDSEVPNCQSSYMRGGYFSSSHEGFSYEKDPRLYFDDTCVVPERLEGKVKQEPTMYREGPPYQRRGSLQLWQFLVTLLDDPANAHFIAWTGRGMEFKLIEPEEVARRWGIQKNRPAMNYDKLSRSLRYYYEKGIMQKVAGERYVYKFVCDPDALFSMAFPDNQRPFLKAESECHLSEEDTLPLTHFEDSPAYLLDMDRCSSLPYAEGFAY
# Chain of SPIB (Q01892 whole entry): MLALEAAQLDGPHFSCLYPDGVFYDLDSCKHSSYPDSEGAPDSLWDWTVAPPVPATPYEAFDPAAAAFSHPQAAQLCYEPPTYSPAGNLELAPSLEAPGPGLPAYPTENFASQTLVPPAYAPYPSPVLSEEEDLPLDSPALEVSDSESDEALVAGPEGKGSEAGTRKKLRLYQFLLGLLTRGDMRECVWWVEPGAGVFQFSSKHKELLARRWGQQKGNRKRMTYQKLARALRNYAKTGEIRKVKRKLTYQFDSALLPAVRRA
# Chain of ETV6 (P41212 whole entry): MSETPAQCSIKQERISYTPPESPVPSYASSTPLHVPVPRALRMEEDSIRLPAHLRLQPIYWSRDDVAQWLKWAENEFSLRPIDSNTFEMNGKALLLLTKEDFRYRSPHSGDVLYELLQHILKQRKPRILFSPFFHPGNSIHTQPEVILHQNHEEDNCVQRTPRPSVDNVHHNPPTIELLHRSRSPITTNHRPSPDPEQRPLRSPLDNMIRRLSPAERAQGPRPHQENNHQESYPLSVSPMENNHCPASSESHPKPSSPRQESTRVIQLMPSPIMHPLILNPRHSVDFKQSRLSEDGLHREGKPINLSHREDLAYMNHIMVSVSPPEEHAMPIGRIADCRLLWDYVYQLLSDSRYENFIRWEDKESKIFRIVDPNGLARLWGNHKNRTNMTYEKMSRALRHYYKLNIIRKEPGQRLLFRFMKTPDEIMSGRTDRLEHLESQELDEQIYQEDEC
sequence,measurement,setting,value
ATGCCA,binding signal,[1],"1.01 fold enrichment (6-mer frequency, TF over GST control)"
same,binding signal,[2],"1.06 fold enrichment (6-mer frequency, TF over GST control)"
same,binding signal,[3],"1.02 fold enrichment (6-mer frequency, TF over GST control)"
same,binding signal,[4],"1.04 fold enrichment (6-mer frequency, TF over GST control)"
same,binding signal,[5],"1.07 fold enrichment (6-mer frequency, TF over GST control)"
same,binding signal,[6],"1.05 fold enrichment (6-mer frequency, TF over GST control)"
same,binding signal,[7],"1.03 fold enrichment (6-mer frequency, TF over GST control)"
same,binding signal,[8],"1.04 fold enrichment (6-mer frequency, TF over GST control)"
same,binding signal,[9],"1.05 fold enrichment (6-mer frequency, TF over GST control)"
same,binding signal,[10],"1.09 fold enrichment (6-mer frequency, TF over GST control)"
same,binding signal,[11],"1.06 fold enrichment (6-mer frequency, TF over GST control)"
same,binding signal,[12],"1.09 fold enrichment (6-mer frequency, TF over GST control)"
same,binding signal,[13],"1.02 fold enrichment (6-mer frequency, TF over GST control)"
same,binding signal,[14],"1 fold enrichment (6-mer frequency, TF over GST control)"
same,binding signal,[15],"1.02 fold enrichment (6-mer frequency, TF over GST control)"
same,binding signal,[16],"1.03 fold enrichment (6-mer frequency, TF over GST control)"
same,binding signal,[17],"1.08 fold enrichment (6-mer frequency, TF over GST control)"
same,binding signal,[18],"1.13 fold enrichment (6-mer frequency, TF over GST control)"
same,binding signal,[19],"1.05 fold enrichment (6-mer frequency, TF over GST control)"
